# The sample as a whole holds a higher share of the strongest signals than the screen did.
# How the values were obtained:
# Experiment in all cases: glycan array binding signal (z-score within array); higher = stronger binding
# Settings in all cases: glycan notation: IUPAC condensed, linker removed
# [1] = tested on: Neu5Ac(a2-6)Gal(b1-4)GlcNAc(b1-6)[Gal(b1-3)GlcNAc(b1-3)]Gal(b1-4)Glc
# In short: (§1)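 Arrays were curated from the Consortium for Functional Glycomics database, 3228 in total, and kept only where the protein sequence was available. Binding is expressed as a within-array Z-score. This score was averaged across arrays of the same protein sequence at different concentrations or buffers and across linkers, and negative values can be read as non-binding.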
# [2] = tested on: Neu5Ac(a2-6)Gal(b1-4)GlcNAc
# In short: as §1
# [3] = tested on: Neu5Ac(a2-6)GalNAc(b1-4)GlcNAc
# In short: as §1
# [4] = tested on: Neu5Ac(a2-6)GlcNAc(b1-4)GlcNAc
# In short: as §1
# [5] = tested on: Neu5Ac(a2-6)Gal(b1-4)GlcNAc6S
# In short: as §1
# [6] = tested on: Neu5Ac(a2-6)Gal
# In short: as §1
# [7] = tested on: Neu5Ac(a2-8)Neu5Ac(a2-3)Gal(b1-3)GalNAc(b1-4)[Neu5Ac(a2-8)Neu5Ac(a2-3)]Gal(b1-4)Glc
# In short: as §1
# [8] = tested on: Neu5Ac(a2-6)Gal(b1-4)GlcNAc(b1-3)[Neu5Ac(a2-6)Gal(b1-4)GlcNAc(b1-6)]GalNAc
# In short: as §1
# [9] = tested on: Neu5Ac(a2-8)Neu5Ac(a2-3)Gal(b1-3)GalNAc(b1-4)[Neu5Ac(a2-3)]Gal(b1-4)Glc
# In short: as §1
# [10] = tested on: Neu5Ac(a2-8)Neu5Ac(a2-3)Gal(b1-4)GlcNAc
# In short: as §1
substance,measurement,setting,value
Epa22,glycan array binding signal (z-score),[1],0.104
same,glycan array binding signal (z-score),[2],-0.607
same,glycan array binding signal (z-score),[3],-0.394
same,glycan array binding signal (z-score),[4],-0.046
Actinohivin (Actinomycete K97),glycan array binding signal (z-score),[5],-0.199
same,glycan array binding signal (z-score),[3],-0.197
same,glycan array binding signal (z-score),[6],-0.147
LcI (Legionella pneumophila),glycan array binding signal (z-score),[3],-0.669
"SpGH101 (Streptococcus pneumoniae), Q8DR60",glycan array binding signal (z-score),[2],-0.172
"BambL (Burhholderia ambifaria), Q0B4G1",glycan array binding signal (z-score),[7],-0.308
AgI/II Vhelical-GFP (Streptococcus mutans),glycan array binding signal (z-score),[8],-0.298
same,glycan array binding signal (z-score),[5],-0.076
same,glycan array binding signal (z-score),[6],-0.257
same,glycan array binding signal (z-score),[9],-0.253
"MIC3-MAR1b (Eimeria tenella), B6VCV4",glycan array binding signal (z-score),[1],1.38
"MIC3-MAR5 (Eimeria tenella), B6VCV4",glycan array binding signal (z-score),[9],3.86
AgI/IIC123-GFP (Streptococcus mutans),glycan array binding signal (z-score),[10],-0.506
